Shown is part of a subset that was picked to be rich in hits.
Pf Dd2 growth = Plasmodium falciparum Dd2 growth inhibition; P. falciparum Dd2 growth, SYBR Green, 72 h; Potency, µM (series often up to 28.9 µM), hits mostly inhibitors; actives 4.3% (n = 120,000); AID 1347417; active = well fitted inhibition curve with a large enough effect; note: nearly all actives have a fitted effect of over 65% in size
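Infected erythrocytes (Dd2, 0.3% parasitemia, 2.5% hematocrit final) are added to compound in RPMI-1640/Albumax II medium, grown 72 h at 37C in low oxygen, then lysed with saponin/Triton-X containing SYBR Green and read by fluorescence.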
A number is an active result; i = inactive; ! = a repeat was not active; [ ] = dose if it differs, or a comment.

SMILES | Pf Dd2 growth
CCC1=C(C(=O)OC)C(c2cccc(C)c2)N2C(CC(=O)N3CCOCC3)=CSC2=N1 (configuration not stated) | i
COCC[C@]1(O)CCN(C(=O)c2cccc(OCC(N)=O)c2)C[C@H]1C | i
COc1ccc(Cn2c(C3CCN(C(=O)c4ccsc4)CC3)n[nH]c2=O)cc1 | i
COc1ccc(C(=O)NC2CCN(c3cc(-c4cccs4)[nH]n3)C2)c(C)c1 (configuration not stated) | i
COc1ccc(CCNC(=O)CSC2=Nc3ccccc3C3=NC(CCC(=O)NCc4ccccc4)C(=O)N23)cc1OC (configuration not stated) | i
COCCc1noc(C2Cc3ccccc3N2C(=O)Nc2cc(C)cc(C)c2)n1 (configuration not stated) | i[5.79 µM]
Cc1ccc(CNC(=O)C2CCN(C(=O)c3nnn4cc(C)[nH]c(=O)c34)CC2)cc1 | i
CCN(CC)C(=O)C[C@@H]1CCNC[C@@H]1Cc1cc(-c2ccccn2)on1 | i
CCn1nc(C)cc1C(=O)NCc1cccnc1Oc1ccccc1C | i
Cc1ccc(NC(=O)c2sc(-n3nc(C)c(Cc4ccc5c(c4)OCO5)c3C)nc2C)cc1Cl | i
CCCc1noc(-c2cn(C3CCN(C(=O)c4ccc(OC)c(F)c4)CC3)nn2)n1 | i
O=c1c2oc3ccccc3c2n(Cc2ccccc2F)c(=O)n1Cc1ccc2c(c1)OCO2 | i
Cc1ccc(CNC(=O)c2cccn2-c2nnc(N3CCCC3)s2)cc1 | i
O=[S+]([O-])(c1cccc(C(F)(F)F)c1)N1CC(Oc2ccc(F)c(F)c2)C1 | i
O=C(CSc1ccncc1)N1CCN2C(=O)N(Cc3ccccc3)C(=O)[C@H]2C1 | i
O=C(c1ccc(Cl)cc1)N1CCC(N2CCCCC2=O)CC1 | i
CCC(=O)N1CCc2cc(Br)cc(S(=O)(=O)CCC(=O)Nc3cccc(C)c3C)c21 | i
COc1cccc(N2CC(C(=O)N3CCC(C#N)CC3)NC2=O)c1 (configuration not stated) | i
O=C(Nc1ccc(Oc2ccccc2F)cc1)C1CCCCN1C(=O)c1cccnc1 (configuration not stated) | i
CCCOc1ccc(-c2nn(-c3ccccc3)cc2C2NC(=O)NC(C)=C2C(=O)OC)cc1 (configuration not stated) | 10µM
CC(=O)Nc1cccc(NC(=O)CC[C@H]2NC(=O)c3ccccc3NC2=O)c1 | i
Cn1ccnc1CN1C(=O)NC2(CCNCC2)C1=O | i
C=CCN(Cc1ccccc1OCC)C(=O)CCn1cccc1 | i
C#CCn1c(=O)n(-c2cccc(Cl)c2C)c(=O)c2c3c(sc21)CN(C(C)=O)CC3 | i
COc1ccccc1C(=O)Nc1c(C(=O)N2CCN(c3ccc(F)cc3)CC2)oc2ccccc12 | i
SMILES | Pf Dd2 growth
Cc1ccc(-n2nc(C)c3c(C(=O)Nc4ccccc4C(F)(F)F)cc(C)nc32)cc1 | i
CCCCC(=O)OC1=C(C(=O)c2ccccc2)N(CCC)S(=O)(=O)c2ccccc21 | i
CN1c2cc(C(=O)Nc3ccc4c(c3)OCCO4)ccc2C(=O)N2CCCC21 (configuration not stated) | i
COc1ccc(-c2cc3nc(C)c(CCC(=O)N4CCN(c5cccc(Cl)c5)CC4)c(C)n3n2)c(OC)c1 | 10µM
CCOC(=O)c1cc(-c2ccc(C)cc2)n(CCC(=O)NCCc2ccc(C)cc2)c1C | i
COc1ccc2c(c1)C=C(CN1CCC(CO)(Cc3ccccc3Cl)CC1)CO2 | 8.91µM
Cn1nc2n(c1=O)CCN(C(=O)NC1CCCCC1)CC2 | i
Cc1ccc(-c2nn3c(C)nnc3c3ccccc23)cc1S(=O)(=O)NC(C)(C)CO | i
COCC(=O)N(C1CCOCC1)C1CCN(C(=O)c2cc(Cl)ccc2F)CC1 | i
O=c1n(-c2ccc(Cl)cc2)nc2n1CCN(Cc1ccc(C(F)(F)F)cc1)C2 | i
CCCC(=O)N1Cc2ccccc2CC2(CCN(Cc3ccc(O)cc3)C2)C1 (configuration not stated) | 13µM
CCC1CCCCN1C(=O)CSc1nc2c([nH]c3ccccc32)c(=O)n1-c1ccc(OC)cc1 (configuration not stated) | 13µM
CC(=O)N1CCc2cc(Br)cc(S(=O)(=O)CCC(=O)N3CCN(c4cccc(C)c4C)CC3)c21 | i
CCOc1ccc(C(=O)N2CCN(c3cc(-c4ccc(F)cc4)[nH]n3)CC2)cc1OCC | i
O=C(NCCn1cc(SCc2ccccc2)c2ccccc21)c1cccs1 | i
Clc1ccc(Nc2cnc3ccc(-c4ccccc4)nn23)nc1 | i
Cc1ccc(NC(=O)N2CCc3c(c4ccccc4n3C)C2)cc1 | i
O=C(c1ccc(C(F)(F)F)cc1)N1CCn2c(nn(-c3ccc(F)cc3F)c2=O)C1 | i
COCc1ccc2c(c1)c(OC(C)(C)C(=O)NCC[S+](C)(=O)[O-])nn2CCC(C)C | i
CC(C)C[C@@H]1N[C@H](C(=O)N2CCOCC2)Cc2cn(Cc3ccncc3)c3cccc1c23 | 10µM
CN1CC(=O)N(C2CCCNC2)Cc2c1ncnc2N1CCCN(Cc2ccccc2)CC1 (configuration not stated) | i
Cc1ccc(C2CCN(C(=O)c3cnn(-c4ccc(C)cc4)c3C3CCN(C(=O)OC(C)(C)C)CC3)C2)cc1 (configuration not stated) | i
O=C1NC2(Cc3ccccc31)CN(Cc1ccc(C(F)(F)F)cc1)C2 | i
Cc1cc2ncc(C(=O)N3CCC4(CC(=O)NC4=O)C3)c(=O)n2[nH]1 (configuration not stated) | i
COc1ccc(CC(=O)N2CC(c3nnc(C(C)C)o3)C3(CCOCC3)C2)cc1OC (configuration not stated) | i
SMILES | Pf Dd2 growth
Cc1ccc(-n2c(SCC(=O)Nc3cccc(Cl)c3)nc3n[nH]c(C)c3c2=N)cc1 | 13µM
Cc1ccc(NC(=O)Cn2cc(C(=O)c3ccccc3)c3ccccc32)c(C)c1 | i
O=C(Cc1ccccc1C(F)(F)F)N1CCC2(CC1)[C@H](O)C[C@@H]2O | i
CC(C)Oc1ccc2c(NC(=O)CCn3cncn3)nn(Cc3ccccc3)c2c1 | i
C=CCNC(=O)N[C@H]1CCN(C(=O)CC(C)(C)C)[C@@H]1C(=O)N[C@@H](C(=O)OC)C(C)C | i
COc1cccc(N2CCN(C(=O)C3CC(=O)N(c4n[nH]c5cccc(F)c45)C3)CC2)c1 (configuration not stated) | i
CC(C)N1C[C@H](O)C[C@H]1c1nnc2n1CCN(C(=O)Cc1ccccc1)CC2 | i
CCOc1ccc(N(CC)C(=O)c2nn(-c3ccc(OC)cc3)c(=O)c3c2c2ccccc2n3C)cc1 | 3.98µM
CCOCc1nc(C2CCCNC2)no1 (configuration not stated) | i
CN(CC1CCOCC1)C(=O)Nc1ccccc1Cl | i
COc1cccc(-c2ccccc2NC(=O)C2CCN(CC=C(C)C)CC2)c1 | 5.62µM
CC(C)CN1C(=O)CO[C@H](c2ccc(NC(=O)c3ccc4c(c3)OCO4)cc2)[C@H]1CO | i
COCc1cn([C@H]2CO[C@H]3[C@@H]2OC[C@H]3OC(=O)Nc2cccc(C(F)(F)F)c2)nn1 | i
c1cc(CN2CCNc3cc(-c4ccsc4)ncc3C2)ccn1 | i
CCOc1ccc(N2CC(c3nc4ccccc4n3CCOc3ccc(CC)cc3)CC2=O)cc1 (configuration not stated) | i
O=C(c1nnn2c1COC(c1ccccc1)C2)N1CCN(C(=O)c2cccc3[nH]ccc23)CC1 (configuration not stated) | i
COc1ccccc1C(=O)N1CC2(C1)C(=O)Nc1ccccc12 | i
O=C(NCc1ccco1)N1C[C@@H]2CN(C(=O)C3CC3)C[C@]2(C(=O)O)C1 | i
O[C@@H]1CN(CC2CCNCC2)CC[C@H]1c1ccc2ccccc2c1 | 11µM
COc1ccccc1N1CCN(CCCNC(=O)c2cnn(-c3cccc(Cl)c3)c2C2CCN(C(=O)OC(C)(C)C)CC2)CC1 | 2µM
CCC(=O)N1CCN(C2CCN(CCC(C)C)C2=O)CC1 (configuration not stated) | i
COc1ccc(C(=O)N2CCC3(C2)C(=O)N(CCc2ccccc2)c2ccccc23)cc1 (configuration not stated) | 8.9µM!
Cc1ccc(SC2CCN(Cc3cc4n(n3)CCNC4)CC2)cc1 | 10µM

From PubChem BioAssay
